The campaign covered roughly 3,400 compounds. About 120 (3.5%) were called active. Only a sample is shown. Entries with a potency or affinity are not part of this list. Values without a mark were called inactive. No rule for the calls is given here.
assay: HepG2 cell cytotoxicity, dose response, cytotoxicity control, ATP luminescence, cherry-pick, activator set 2 (AID 1053143); settings: HepG2 viability, CellTiter-Glo ATP luminescence, 72 h; series mostly up to 26 µM

Question: For Cc1cccc(C(=O)OCC(=O)c2c(C)[nH]c3ccccc23)c1O, which activity change, negative = cytotoxicity is on record?
Answer: Its activity change, negative = cytotoxicity is “inactive”.

Question: For Cc1cccc(NC(=O)c2c(O)c3ccccc3[nH]c2=O)c1, which activity change, negative = cytotoxicity is on record?
Answer: Its activity change, negative = cytotoxicity is “inactive”.

Question: With Nn1c(SCc2c(F)cccc2F)nnc1-c1ccccn1 as the compound, how does the activity change, negative = cytotoxicity read?
Answer: The activity change, negative = cytotoxicity was “inactive”.

Question: For O=C(Nc1ccc(NC(=O)c2cccs2)cc1Cl)c1ccco1, which activity change, negative = cytotoxicity is on record?
Answer: The activity change, negative = cytotoxicity was “inactive”.

Question: Which activity change, negative = cytotoxicity does the source give for CCC(=O)Nc1ccc(NC(=O)c2ccco2)c(OC)c1 here?
Answer: Its activity change, negative = cytotoxicity is “inactive”.

Question: Which activity change, negative = cytotoxicity does the source give for Cc1cccc(NC(=O)c2ccccn2)c1C here?
Answer: Its activity change, negative = cytotoxicity is “inactive”.

Question: Which activity change, negative = cytotoxicity does the source give for CC1(O)C(c2ccccc2)=Nc2ccccc21 (centres undefined) here?
Answer: Its activity change, negative = cytotoxicity is “inactive”.

Question: For O=C(c1cc(COc2c(F)cccc2F)on1)N1C[C@H]2CC[C@H]1C2, which activity change, negative = cytotoxicity is on record?
Answer: The activity change, negative = cytotoxicity was “inactive”.

Question: For Cc1ccc(-n2nc3ccc(N)cc3n2)cc1C, which activity change, negative = cytotoxicity is on record?
Answer: Its activity change, negative = cytotoxicity is “inactive”.

Question: For CC(C)c1ccc(-n2nc3ccc(N)cc3n2)cc1, which activity change, negative = cytotoxicity is on record?
Answer: Its activity change, negative = cytotoxicity is “inactive”.

Question: For CC(=O)c1ccc2c(c1)Cc1cc(C(C)=O)ccc1-2, which activity change, negative = cytotoxicity is on record?
Answer: Its activity change, negative = cytotoxicity is “inactive”.

Question: For CC1CCc2sc(C(=O)NC3CCCCC3)cc2C1 (centres undefined), which activity change, negative = cytotoxicity is on record?
Answer: The activity change, negative = cytotoxicity was “inactive”.

Question: Which activity change, negative = cytotoxicity does the source give for Cc1ccc(/C=N/Nc2nc3ccccc3[nH]2)s1 here?
Answer: Its activity change, negative = cytotoxicity is “inactive”.

Question: With C=CCn1cc(/C=N/Nc2nc3ccccc3[nH]2)c2ccccc21 as the compound, how does the activity change, negative = cytotoxicity read?
Answer: The activity change, negative = cytotoxicity was “inactive”.

Question: For Fc1ccccc1-c1ccc(/C=N/Nc2nc3ccccc3[nH]2)o1, which activity change, negative = cytotoxicity is on record?
Answer: Its activity change, negative = cytotoxicity is “inactive”.

Question: Which activity change, negative = cytotoxicity does the source give for C(=N\Nc1nc2ccccc2[nH]1)/c1ccc2c(c1)OCCO2 here?
Answer: Its activity change, negative = cytotoxicity is “inactive”.

Question: For Cc1ccsc1/C=N/Nc1nc2ccccc2[nH]1, which activity change, negative = cytotoxicity is on record?
Answer: The activity change, negative = cytotoxicity was “inactive”.

Question: With C(=N\Nc1nc2ccccc2[nH]1)/c1cccs1 as the compound, how does the activity change, negative = cytotoxicity read?
Answer: Its activity change, negative = cytotoxicity is “inactive”.

Question: Which activity change, negative = cytotoxicity does the source give for Clc1nc2ccccc2cc1/C=N/Nc1nc2ccccc2[nH]1 here?
Answer: Its activity change, negative = cytotoxicity is “inactive”.

Question: For C(=C\c1ccccc1)/C=N/Nc1nc2ccccc2[nH]1, which activity change, negative = cytotoxicity is on record?
Answer: Its activity change, negative = cytotoxicity is “inactive”.

Question: For O=C(COC(=O)CC1CCCC1)Nc1cc2c(cc1Cl)C(=O)c1ccccc1C2=O, which activity change, negative = cytotoxicity is on record?
Answer: Its activity change, negative = cytotoxicity is “inactive”.

Question: For O=C(O)CC1=C(Nc2ccccc2)C(=O)N(c2ccccc2)C1c1ccc(Br)cc1 (centres undefined), which activity change, negative = cytotoxicity is on record?
Answer: The activity change, negative = cytotoxicity was “inactive”.

Question: For COC(=O)C(C)N1C(=O)S/C(=C/c2cc(C)n(-c3ccccn3)c2C)C1=O (centres undefined), which activity change, negative = cytotoxicity is on record?
Answer: The activity change, negative = cytotoxicity was “inactive”.

Question: For Cc1cccc(-n2ncc3c(NCCCO)ncnc32)c1, which activity change, negative = cytotoxicity is on record?
Answer: Its activity change, negative = cytotoxicity is “inactive”.

Question: With O=C(CCNC(=O)c1ccc(Br)cc1)Nc1ccc(S(=O)(=O)N2CCOCC2)cc1 as the compound, how does the activity change, negative = cytotoxicity read?
Answer: The activity change, negative = cytotoxicity was “inactive”.

Question: For C=CCc1c(C)nc2cc(-c3ccccc3)[nH]n2c1=O, which activity change, negative = cytotoxicity is on record?
Answer: The activity change, negative = cytotoxicity was “inactive”.

Question: Which activity change, negative = cytotoxicity does the source give for Cc1ccc2oc(C(=O)N(C)Cc3ccon3)c(C)c2c1 here?
Answer: Its activity change, negative = cytotoxicity is “inactive”.

Question: For C(/C=C/c1ccccn1)=C\c1ccccc1, which activity change, negative = cytotoxicity is on record?
Answer: The activity change, negative = cytotoxicity was “inactive”.

Question: With COc1ccc2cc3cc(C(=O)N4CCCC(C)C4)oc3nc2c1 (centres undefined) as the compound, how does the activity change, negative = cytotoxicity read?
Answer: The activity change, negative = cytotoxicity was “inactive”.

Question: With Cn1c(NC(=O)c2ccccc2F)c(-c2cccs2)c(=O)c2ccccc21 as the compound, how does the activity change, negative = cytotoxicity read?
Answer: The activity change, negative = cytotoxicity was “inactive”.

Question: For COc1ccc(N=NC2=C(O)CC(C)(C)CC2=O)cc1, which activity change, negative = cytotoxicity is on record?
Answer: Its activity change, negative = cytotoxicity is “inactive”.

Question: With CCC(=O)Nc1cc(C(=O)OCC(=O)c2ccccc2Cl)ccc1C as the compound, how does the activity change, negative = cytotoxicity read?
Answer: The activity change, negative = cytotoxicity was “inactive”.

Question: Which activity change, negative = cytotoxicity does the source give for CCC(=O)Nc1ccc2nn(-c3ccc(F)cc3)nc2c1 here?
Answer: Its activity change, negative = cytotoxicity is “inactive”.

Question: With Cc1cc2nn(-c3ccccc3)nc2cc1NC(=O)c1cccs1 as the compound, how does the activity change, negative = cytotoxicity read?
Answer: Its activity change, negative = cytotoxicity is “inactive”.

Question: With CC(=O)Nc1cccc(-n2nnc(SCC(=O)c3ccccc3)n2)c1 as the compound, how does the activity change, negative = cytotoxicity read?
Answer: Its activity change, negative = cytotoxicity is “inactive”.

Question: For CCCC(=O)Nc1ccc2oc(-c3cccnc3)nc2c1, which activity change, negative = cytotoxicity is on record?
Answer: Its activity change, negative = cytotoxicity is “inactive”.

Question: Which activity change, negative = cytotoxicity does the source give for Cc1ccc(NC(=O)Nc2cccc(C)n2)cc1 here?
Answer: Its activity change, negative = cytotoxicity is -7.97% [at 6 µM].

Question: Which activity change, negative = cytotoxicity does the source give for O=C(CC(=O)c1ccccc1)Nc1ccccc1 here?
Answer: The activity change, negative = cytotoxicity was “inactive”.

Question: With CC(=O)Nc1cccc(NC(=O)CCCC(=O)O)c1 as the compound, how does the activity change, negative = cytotoxicity read?
Answer: Its activity change, negative = cytotoxicity is “inactive”.

Question: With O=C(Nc1cc(F)c(Br)cc1F)c1ccc(Cl)cc1 as the compound, how does the activity change, negative = cytotoxicity read?
Answer: The activity change, negative = cytotoxicity was “inactive”.

Question: For Cc1cnc(NC(=O)c2ccc3ncsc3c2)s1, which activity change, negative = cytotoxicity is on record?
Answer: The activity change, negative = cytotoxicity was “inactive”.

Question: For NC(=O)Cc1c[nH]c2cccc(O)c12, which activity change, negative = cytotoxicity is on record?
Answer: Its activity change, negative = cytotoxicity is “inactive”.

Question: Which activity change, negative = cytotoxicity does the source give for CCn1c(O)c(C#N)c(C)cc1=O here?
Answer: Its activity change, negative = cytotoxicity is “inactive”.

Question: For O=C(Nc1ccc(F)cc1F)c1csc(-c2cccs2)n1, which activity change, negative = cytotoxicity is on record?
Answer: The activity change, negative = cytotoxicity was “inactive”.

Question: With c1csc(-c2nc(N3CCCCC3)no2)c1 as the compound, how does the activity change, negative = cytotoxicity read?
Answer: Its activity change, negative = cytotoxicity is “inactive”.

Question: With Fc1cccc(CSc2ccc(-c3ccco3)nn2)c1 as the compound, how does the activity change, negative = cytotoxicity read?
Answer: The activity change, negative = cytotoxicity was “inactive”.

Question: For CC(SCc1ccccc1)C(=O)Nc1ccccc1 (centres undefined), which activity change, negative = cytotoxicity is on record?
Answer: Its activity change, negative = cytotoxicity is “inactive”.

Question: With COc1cccc(/C=C/c2ccc3cccc(O)c3n2)c1OC as the compound, how does the activity change, negative = cytotoxicity read?
Answer: The activity change, negative = cytotoxicity was “inactive”.

Question: For COc1c(OC(C)=O)ccc(/C=C/c2ccc3cccc(OC)c3n2)c1[N+](=O)[O-], which activity change, negative = cytotoxicity is on record?
Answer: The activity change, negative = cytotoxicity was “inactive”.

Question: For CCOC(=O)c1cc(OCC)c2c(ccc3ccccc32)n1, which activity change, negative = cytotoxicity is on record?
Answer: Its activity change, negative = cytotoxicity is “inactive”.

Question: For COc1cccc(/C=C/c2ccccn2)c1O, which activity change, negative = cytotoxicity is on record?
Answer: Its activity change, negative = cytotoxicity is “inactive”.

Question: Which activity change, negative = cytotoxicity does the source give for COc1ccc(-c2csc(NC(=O)CC(C)C)n2)cc1 here?
Answer: Its activity change, negative = cytotoxicity is “inactive”.

Question: For COc1ccccc1N1CCN(/N=C\c2ccc(C)o2)CC1, which activity change, negative = cytotoxicity is on record?
Answer: The activity change, negative = cytotoxicity was “inactive”.

Question: Which activity change, negative = cytotoxicity does the source give for COc1ccc(CCNC2CC(=O)N(CCc3ccccc3)C2=O)cc1OC (centres undefined) here?
Answer: The activity change, negative = cytotoxicity was “inactive”.

Question: Which activity change, negative = cytotoxicity does the source give for COc1ccc(NC(=O)Nc2cc(C)ccn2)cc1 here?
Answer: The activity change, negative = cytotoxicity was “inactive”.

Question: For COc1ccc(Nc2nc(N)nc(CSc3nccn3C)n2)cc1, which activity change, negative = cytotoxicity is on record?
Answer: Its activity change, negative = cytotoxicity is “inactive”.

Question: With O=[N+]([O-])c1ccc(Nc2nccc(Cl)n2)cc1 as the compound, how does the activity change, negative = cytotoxicity read?
Answer: The activity change, negative = cytotoxicity was “inactive”.

Question: With Clc1nc(Nc2ccccc2)nc(Nc2ccccc2)n1 as the compound, how does the activity change, negative = cytotoxicity read?
Answer: Its activity change, negative = cytotoxicity is “inactive”.

Question: For COc1ccc2cc(-c3cccnc3)ncc2c1, which activity change, negative = cytotoxicity is on record?
Answer: The activity change, negative = cytotoxicity was “inactive”.

Question: Which activity change, negative = cytotoxicity does the source give for COc1ccc(Nc2ccc3ccccc3c2)cc1 here?
Answer: The activity change, negative = cytotoxicity was “inactive”.

Question: For O=C(c1ccc(Cl)c([N+](=O)[O-])c1)N(Cc1ccc(Cl)cc1)C1CCS(=O)(=O)C1 (centres undefined), which activity change, negative = cytotoxicity is on record?
Answer: Its activity change, negative = cytotoxicity is “inactive”.

Question: With Cn1nnc(NC(=O)C(c2ccccc2)c2ccccc2)n1 as the compound, how does the activity change, negative = cytotoxicity read?
Answer: Its activity change, negative = cytotoxicity is “inactive”.

Question: With O=C(CNC(=O)c1ccccc1)OCC(=O)N1N=C(c2ccc(Cl)cc2)CC1c1ccco1 (centres undefined) as the compound, how does the activity change, negative = cytotoxicity read?
Answer: The activity change, negative = cytotoxicity was “inactive”.

Question: For C#CCNC(=O)/C=C/c1ccc(OC)cc1, which activity change, negative = cytotoxicity is on record?
Answer: The activity change, negative = cytotoxicity was “inactive”.
